Test results reported in PubChem BioAssay AID1745845 (National Center for Advancing Translational Sciences (NCATS), 2022).
Out of some 360,000 compounds screened, about 2,600 (0.72%) were called active. Where a call stands in place of a potency, no number is given. Inconclusive results (about 5%) are left out. Many of the other results were omitted from the sample, so actives are more common in it than they were. Unmarked numbers belong to inactive results. The call rests on the fitted dose curve; in most records, active means well fitted inhibition curve with a large enough effect; inconclusive means small, poorly fitted or top-dose-only effect; inactive means no such curve, though single readings can be large or run the other way.

Test: Primary qHTS for Inhibitors of ATXN expression; further: nearly all actives have a fitted effect of over 55% in size
Conditions: HEK-293 ATXN2-luciferase reporter, luminescence, 24 h; series mostly up to 57 µM
How it was run: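 ATXN2-luciferase reporter cells (luciferase flanked by upstream and downstream ATXN2 gene portions) were treated 24 h at 37 °C with compounds at up to 57 uM. SteadyGlo luminescence gave expression; GF-AFC fluorescence gave viability.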
Potency means the concentration at half of the fitted maximal effect.

SMILES	Potency	activity change, negative = inhibition
Cc1cc(C)c2sc(NC(=O)c3ccc(S(=O)(=O)N4CCCC4)cc3)nc2c1	inactive	
COC(=O)[C@]12CCCCC=C1N(CCC1=CCCCC1)C(=O)[C@H](CC(=O)NCC1CCCCC1)C2	inactive	
O=C1c2c(O)cccc2[C@@H]([C@@H]2O[C@H](CO)[C@@H](O)[C@H](O)[C@H]2O)c2cc(CO)cc(O)c21	inactive	
CCCCC[C@H](C)N1C[C@@H](COCc2ccccc2)Oc2cc(N3CC[C@@H](N(C)C)C3)ccc2S1(=O)=O	31.6 µM (active)	
CCCn1c2ccccc2c2cnn(CC(=O)NCCCN3CCCCC3CC)c(=O)c21 (centres undefined)	inactive	
CC(C)C[C@H]1CNC(=S)N1C[C@H]1CCCN1C[C@H](Cc1ccc(O)cc1)N1C[C@H](Cc2ccc(O)cc2)N(CC2CCCCC2)C1=S	28.2 µM (active)	
CCc1nc2c(OCc3ccc(C(=O)OC)cc3)cccn2c1N(C)C(=O)C(C)C	inactive	
CCc1nc2c(OCc3cccc(OC)c3)cccn2c1N(C)C(=O)C(C)C	inactive	
CN(Cc1ccccc1)C(=O)c1cccc(C(=O)N(C)Cc2ccccc2)c1	inactive	
CC(=O)OC[C@@H]1O[C@@H](n2ccc(=O)[nH]c2=O)[C@H](OC(C)=O)[C@H]1OC(C)=O	inactive	
O=C1Nc2ccccc2NC(c2ccc3c(c2)OCO3)=C1N(Cc1ccc(F)cc1)C(=O)c1ccco1	inactive	
CSc1ncnc2c1ncn2CC(=O)C1CCC2C3CCC4=CC(=O)CCC4(C)C3CCC12C (centres undefined)	22.4 µM (active)	
NC(=O)CSc1oc(-c2cccs2)nc1S(=O)(=O)c1ccccc1	inactive	
CO/N=C(/C(=O)N[C@@H]1C(=O)N2C(C(=O)O)=C(Cn3nnc(C)n3)CS[C@H]12)c1csc(N)n1	inactive	
CC=CC[C@@H](C)C(=O)[C@H]1C(=O)N[C@@H](C(C)C)C(=O)N(C)CC(=O)N(C)[C@@H](CC(C)C)C(=O)N[C@@H](C(C)C)C(=O)N(C)[C@@H](CC(C)C)C(=O)N[C@@H](C)C(=O)N[C@H](C)C(=O)N(C)[C@@H](CC(C)C)C(=O)N(C)[C@@H](CC(C)C)C(=O)N(C)[C@@H](C(C)C)C(=O)N1C	inactive	
CCC(=O)N1CCc2cc(Br)cc(S(=O)(=O)CCC(=O)NCc3ccccc3OC)c21	inactive	
Cc1nc2ccccc2nc(C)c1=NOCc1ccc(Cl)cc1Cl	inactive	
O=C(Nc1ccccn1)C1CCN(S(=O)(=O)c2ccccc2)CC1	inactive	
COc1cccc(-c2cccc(NC(=O)C3CCN(C4CCC4)CC3)c2)c1	inactive	
CCCCN1CC(COCc2ccccc2)OCCS1(=O)=O (centres undefined)	inactive	

SMILES	Potency	activity change, negative = inhibition
Cc1nnc(C(=O)NC(C)(C)c2nc(C(=O)NCc3ccc(F)cc3)c(O)c(=O)n2C)o1	inactive	
CCCCOc1ccc(CN2C(=O)C(=O)c3cc(Br)cc(C)c32)cc1OC	31.6 µM (active)	
COc1ccccc1NC(=O)CC(NCCN(C)C)C(=O)O (centres undefined)	inactive	
O=C(Nc1ccccc1Cl)/C(Cl)=C(\Cl)S(=O)c1ccccc1 (centres undefined)	3.55 µM (active)	
O=C(NC1CCCCC1)c1ccc(Cn2c(SCc3ccccc3)nc3cccnc32)cc1	inactive	
COc1cc(NC(=O)c2[nH]cnc2C(N)=O)cc(C(=O)Nc2cccc(C(F)(F)F)c2)c1	10 µM (active)	
Cc1cc(NC(=O)c2cccc(Cl)c2)ccc1-c1cc2ccccc2oc1=O	inactive	
O=C(NCCc1ccccc1)C(=O)NCC(c1ccco1)S(=O)(=O)c1ccccc1 (centres undefined)	inactive	
O=C(CSc1ncn[nH]1)Nc1ccc(Br)cc1Br	inactive	
Cc1nnc(N/N=C/c2ccccn2)[nH]c1=O	2 µM (active)	
CCC(C)N(C(=O)CSc1nnnn1-c1ccccc1OC)C1CCS(=O)(=O)C1 (centres undefined)	inactive	
Cc1ccc(C)c(N2CCN(C(=O)CN3C(=O)COc4ccc(S(=O)(=O)N5CCCCCC5)cc43)CC2)c1	inactive	
O=C(CSc1cccc2cccnc12)N/N=C/c1cccnc1	22.4 µM (active)	
CC(C)c1ccc(S(=O)(=O)Nc2ccc(O)c(Sc3nc4ccccc4s3)c2)cc1	inactive	
CC(=O)Nc1ccc(S(=O)(=O)N(C)c2nc3ccccc3nc2Cl)cc1	inactive	
CC(=O)N1CCCc2cc(S(=O)(=O)CCC(=O)N3CCN(c4ccccc4)CC3)ccc21	inactive	
CSc1ccccc1NC(=O)CCS(=O)(=O)c1nc(-c2cccs2)cc(C(F)(F)F)n1	inactive	
CCCc1c2oc(C(=O)O)cc(=O)c2cc2c(=O)cc(C(=O)O)n(CC)c12	inactive	
O=C(Nc1ccnn1C1CCN(Cc2cccc(OCCO)c2)CC1)C1CCCC1	inactive	
COCCCN1CCC(NC(=O)c2cc(Cl)c(N)c3c2OCC3)CC1	inactive	

SMILES	Potency	activity change, negative = inhibition
CN(C)C(=O)c1cccc(-c2cnc3sc(NCc4ccc5c(c4)OCO5)nn23)c1	inactive	
CC(=O)N1CCCc2cc(S(=O)(=O)N3CCCC(C(=O)N4CCN(c5cccc(Cl)c5)CC4)C3)ccc21 (centres undefined)	28.2 µM (active)	
CO[C@]1(NC(=O)CSC(F)F)C(=O)N2C(C(=O)O)=C(CSc3nnnn3CCO)CO[C@H]21	inactive	
Cc1cccc(-c2nc(SCC(=O)Nc3cc(C)on3)c3c(=O)n(C)c(=O)n(C)c3n2)c1	inactive	
Cc1ccc(C)c(N2CCN(C(=O)CCCCCn3c(=S)[nH]c4ccc(N5CCOCC5)cc4c3=O)CC2)c1	2.82 µM (active)	
CCOC(=O)/C(=N\Nc1ccccc1[N+](=O)[O-])c1csc(Nc2ccccc2)n1		-8.65% [at 11.3 µM]
O=C(Cc1ccc(Cl)cc1)c1ccccc1	inactive	
Cc1c2cnn(-c3ccccc3)c(=O)c2c(C)n1C(C)C(=O)Nc1ccc(Br)cc1F (centres undefined)	inactive	
O=C(CC(NCc1cccnc1)C(=O)O)Nc1ccc(O)cc1 (centres undefined)	inactive	
COc1ccc(/C=C2\SC(=O)N(CCC(=O)NCCCn3ccnc3)C2=O)cc1	inactive	
COc1cccc(CN2CCC(C(=O)NC(c3ccc4c(c3)OCO4)c3ccccn3)CC2)c1 (centres undefined)	inactive	
Cc1cccc(N2CCN(C(=O)c3ccc4c(c3)CCN4S(=O)(=O)c3ccccc3)CC2)c1C	inactive	
CC(=O)c1cccc(-c2cnc3c(NC=O)cc(-c4cccc(C(=O)N(C)C)c4)cn23)c1	inactive	
COc1ccc(Cc2nnc(N/N=C/c3ccccc3O)[nH]c2=O)cc1OC	3.55 µM (active)	
O=C1NC[C@H](Cc2ccc(O)cc2)N(C[C@@H]2CCCN2C[C@H](Cc2ccccc2)N2C[C@H](Cc3ccccc3)N(CC3CCCCC3)C(=O)C2=O)C1=O	inactive	
Cc1ccc(S(=O)(=O)N2CCC(C(=O)Nc3cc(C)ccc3C)CC2)cc1	inactive	
O=[N+]([O-])c1c(NCCO)cc(Sc2nc3ccccc3s2)c2nonc12	14.1 µM (active)	
COc1ccc(OC)c(CNC(=O)Cn2nc(C)c3c(C)n(-c4ccccc4)nc3c2=O)c1	inactive	
COc1cc(/C=C/C(N)=O)cc(OC)c1OC	inactive	
